Laboratory results from PubChem BioAssay (NCATS).
Where “and” joins values, the source holds several entries; their conditions need not be identical. Equal entries are not always repeated. Records with an inconclusive call do not appear. A call without a number means that no potency is given here. Calls of active or inactive are those of the source. Unless noted, the call rests on the fitted dose curve.

Assay: qHTS assay for small molecule agonists of the antioxidant response element (ARE) signaling pathway (AID 651741; active means well fitted activation curve with a large enough effect in the signal ratio; the % refers to the signal ratio; further: potency means the concentration at half of the fitted maximal effect)
Settings: HepG2 ARE-bla reporter, beta-lactamase FRET ratio, 16 h; series mostly up to 96 µM
In short: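 HepG2 ARE-bla reporter cells, 2,000/well; 5 h settle at 37 C/5% CO2; compound pin transfer (23 nL, DMSO); 16 h at 37 C; LiveBLAzer B/G FRET substrate, 2 h RT; fluorescence intensity read.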
In the case of `Nc1ccn([C@H]2CS[C@@H](CO)O2)c(=O)n1`, the Potency is reported as “inactive”.
In the case of `O=S(=O)(O)O`, the Potency is reported as “inactive”.
For `CCCCC(CC)COC(=O)CC(C(=O)OCC(CC)CCCC)S(=O)(=O)O` (stereo not drawn), the Potency was 43.3 µM (active).
In the case of `CC1=C2[C@@H]([C@H](C)CC[C@H]2/C=C(\C)C(=O)O)[C@H](O)C1`, the Potency is reported as “inactive”.
In the case of `CC1=C(/C=C/C(C)=C/C=C/C(C)=C/CO)C(C)(C)CCC1`, the Potency is reported as 68.6 µM (active) and 42.2 µM (active).
With `CCCCCCCC(=O)O` the Potency was “inactive”.
With `CC(O)CO` (stereo not drawn) the Potency was “inactive”.
With `CCOc1ccc2c(c1)C(C)=CC(C)(C)N2` the Potency was 27.3 µM (active).
With `CCCCC/C=C\C/C=C\CCCCCCCC(=O)O` the Potency was “inactive”.
In the case of `CC(C)=O`, the Potency is reported as “inactive”.
In the case of `IC(I)I`, the Potency is reported as 68.6 µM (active).
For `Cc1ccccc1`, the Potency was “inactive”.
In the case of `CCCCCCCC/C=C\CCCCCCCC(=O)O`, the Potency is reported as “inactive”.

Assay: qHTS assay for small molecule activators of the p53 signaling pathway (AID 651743; active means well fitted activation curve with a large enough effect in the signal ratio, not every such curve was filed as active; the % refers to the signal ratio; further: potency means the concentration at half of the fitted maximal effect)
Settings: HCT-116 p53RE-bla, beta-lactamase FRET ratio, 16 h; activation: hits give high values
In short: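 Reporter: beta-lactamase driven by p53 response elements, stably integrated in HCT-116 cells. Cells seeded at 4,000/well, 5 h preincubation, compound (DMSO) 16 h at 37 C; B/G FRET substrate 2 h RT; fluorescence intensity read.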
With `Nc1ccn([C@H]2CS[C@@H](CO)O2)c(=O)n1` the activation was -1.09% (inactive).
In the case of `CCCCC(CC)COC(=O)CC(C(=O)OCC(CC)CCCC)S(=O)(=O)O` (stereo not drawn), the activation is reported as 1.7% (inactive).
In the case of `CCOC(C)=O`, the activation is reported as -1.83% (inactive).
With `O=CCCCC=O` the Potency was 35.5 µM (active).
With `CC1=C2[C@@H]([C@H](C)CC[C@H]2/C=C(\C)C(=O)O)[C@H](O)C1` the activation was -3.64% (inactive).
With `CC1=C(/C=C/C(C)=C/C=C/C(C)=C/CO)C(C)(C)CCC1` the activation was -4.27% (inactive) and -5.83% (inactive).
For `C[C@H]1C[C@H]2[C@@H]3CCC4=CC(=O)C=C[C@]4(C)[C@@]3(F)[C@@H](O)C[C@]2(C)[C@@]1(O)C(=O)CO`, the activation was -9.59% (inactive).
In the case of `CCCCCCCC(=O)O`, the activation is reported as -2.15% (inactive) and 0.705% (inactive).
In the case of `CC1(C)C(C=C(Cl)Cl)C1C(=O)OCc1cccc(Oc2ccccc2)c1` (stereo not drawn), the activation is reported as -1.26% (inactive) [middle of 4 runs].
In the case of `CC(O)CO` (stereo not drawn), the activation is reported as 0.0778% (inactive) and -3.92% (inactive).
In the case of `CCOc1ccc2c(c1)C(C)=CC(C)(C)N2`, the activation is reported as 3.65% (inactive).
For `CC1=CCC(C(C)(C)O)CC1` (stereo not drawn), the activation was -5.6% (inactive).
With `O=C(O)CN(CCN(CC(=O)O)CC(=O)O)CC(=O)O` the activation was -1.95% (inactive) and 0.161% (inactive).
With `O=C(O)CCC(=O)C(=O)O` the activation was -2.86% (inactive).
For `CCCCC/C=C\C/C=C\CCCCCCCC(=O)O`, the activation was 1.23% (inactive) and -4.95% (inactive).
For `CC(C)=O`, the activation was -0.255% (inactive).
In the case of `IC(I)I`, the activation is reported as -2.94% (inactive) and -3.68% (inactive).
In the case of `Cc1ccccc1`, the activation is reported as 0.393% (inactive) and -4.17% (inactive).
With `CCCCCCCC/C=C\CCCCCCCC(=O)O` the activation was 0.394% (inactive) and 0.396% (inactive).

Assay: qHTS assay for small molecule activators of the nuclear factor-kappa B (NF-kB) signaling pathway (AID 651749; active means well fitted activation curve with a large enough effect in the signal ratio; the % refers to the signal ratio)
Settings: NF-kB-bla ME-180 cells, beta-lactamase FRET ratio, 16 h; hits give high values
In short: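 NF-kB-bla ME-180 cells, 2,000/well; 23 nL compound or DMSO pinned; 16 hr, 37C/5% CO2; beta-lactamase FRET read-out.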
In the case of `Nc1ccn([C@H]2CS[C@@H](CO)O2)c(=O)n1`, the activation is reported as -1.13% (inactive).
In the case of `CCCCC(CC)COC(=O)CC(C(=O)OCC(CC)CCCC)S(=O)(=O)O` (stereo not drawn), the activation is reported as -3.42% (inactive).
With `CCOC(C)=O` the activation was -0.483% (inactive).
In the case of `O=CCCCC=O`, the activation is reported as 3.18% (inactive).
With `CC1=C2[C@@H]([C@H](C)CC[C@H]2/C=C(\C)C(=O)O)[C@H](O)C1` the activation was -0.741% (inactive).
With `CC1=C(/C=C/C(C)=C/C=C/C(C)=C/CO)C(C)(C)CCC1` the activation was -0.416% (inactive) and -2.98% (inactive).
For `C[C@H]1C[C@H]2[C@@H]3CCC4=CC(=O)C=C[C@]4(C)[C@@]3(F)[C@@H](O)C[C@]2(C)[C@@]1(O)C(=O)CO`, the activation was -3.68% (inactive).
With `CC(O)CO` (stereo not drawn) the activation was 3.41% (inactive) and -1.36% (inactive).
For `CC1=CCC(C(C)(C)O)CC1` (stereo not drawn), the activation was -1.34% (inactive).
In the case of `O=C(O)CCC(=O)C(=O)O`, the activation is reported as 0.211% (inactive).
With `CC(C)=O` the activation was 2.82% (inactive).

Assay: qHTS assay for small molecule disruptors of the mitochondrial membrane potential - 1 hr assay (AID 651754); further: nearly all actives have a fitted effect of over 35% in size
Settings: series mostly up to 92.2 µM
In short: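 Read-out: dye fluorescence at 490 nm ex/535 nm em (monomers) and 540 nm ex/590 nm em (aggregates) in HepG2 cells. Compound exposure 1 hr at 37C, followed by 30 min dye loading.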
With `Nc1ccn([C@H]2CS[C@@H](CO)O2)c(=O)n1` the outcome was “inactive”.
With `O=S(=O)(O)O` the outcome was “inactive”.
With `CCOC(C)=O` the outcome was “inactive”.
With `CC(C)(C)NC(=O)[C@@H]1C[C@@H]2CCCC[C@@H]2CN1C[C@@H](O)[C@H](Cc1ccccc1)NC(=O)[C@H](CC(N)=O)NC(=O)c1ccc2ccccc2n1` the outcome was “inactive”.
In the case of `O=CCCCC=O`, the outcome is reported as “inactive”.
In the case of `CC1=C2[C@@H]([C@H](C)CC[C@H]2/C=C(\C)C(=O)O)[C@H](O)C1`, the outcome is reported as “inactive”.
With `CC1=C(/C=C/C(C)=C/C=C/C(C)=C/CO)C(C)(C)CCC1` the outcome was “inactive”.
With `CC(O)CO` (stereo not drawn) the outcome was “inactive”.
With `CCOc1ccc2c(c1)C(C)=CC(C)(C)N2` the outcome was “inactive”.
For `CCCCC/C=C\C/C=C\CCCCCCCC(=O)O`, the outcome was “inactive”.
With `CC(C)=O` the outcome was “inactive”.
For `Cc1ccccc1`, the outcome was “inactive”.
For `CCCCCCCC/C=C\CCCCCCCC(=O)O`, the outcome was “inactive”.

Assay: qHTS assay for small molecule disruptors of the mitochondrial membrane potential - 5 hr assay (AID 651755); further: nearly all actives have a fitted effect of over 40% in size
Settings: JC-1-type ratio dye; series mostly up to 92.2 µM
In short: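 Read-out: ratiometric Mito-MPS fluorescence, green monomer (ex 490/em 535) vs red mitochondrial aggregate (ex 540/em 590). HepG2 cells treated 5 hr at 37C before 30 min dye loading.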
For `Nc1ccn([C@H]2CS[C@@H](CO)O2)c(=O)n1`, the outcome was “inactive”.
With `O=S(=O)(O)O` the outcome was “inactive”.
For `CCOC(C)=O`, the outcome was “inactive”.
In the case of `CC(C)(C)NC(=O)[C@@H]1C[C@@H]2CCCC[C@@H]2CN1C[C@@H](O)[C@H](Cc1ccccc1)NC(=O)[C@H](CC(N)=O)NC(=O)c1ccc2ccccc2n1`, the outcome is reported as “inactive”.
In the case of `O=CCCCC=O`, the outcome is reported as “inactive”.
With `CC1=C2[C@@H]([C@H](C)CC[C@H]2/C=C(\C)C(=O)O)[C@H](O)C1` the outcome was “inactive”.
In the case of `CC(O)CO` (stereo not drawn), the outcome is reported as “inactive”.
For `CCOc1ccc2c(c1)C(C)=CC(C)(C)N2`, the outcome was “inactive”.
With `CCCCC/C=C\C/C=C\CCCCCCCC(=O)O` the outcome was “inactive”.
For `CC(C)=O`, the outcome was “inactive”.
With `Cc1ccccc1` the outcome was “inactive”.
In the case of `CCCCCCCC/C=C\CCCCCCCC(=O)O`, the outcome is reported as “inactive”.
